Source: PubChem BioAssay (several laboratories)
An excerpt weighted towards active compounds, which were near 3.1% of everything screened.
ATG4B inh: inhibitors of human ATG4B cysteine protease; Q9Y4P1; ATG4B cleavage of LC3-PLA2, NBD-HPC fluorescence, 1 h; inhibition, % at 8.33 µM; 340,000 compounds, 0.51% hits; in the data active = inhibition above about 40%
PREPL inhibitor: inhibits the human prolyl oligopeptidase-like enzyme; recombinant PREPL, fluorescence polarization activity-based probe; 320,000 compounds, 0.68% hits; Q4J6C6; inhibition, % at 5.96 µM;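 also: 0% = enzyme with DMSO and 100% = wells lacking enzyme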
UBC13 polyUb: human UBC13 polyubiquitination inhibition; P61088; UBC13 polyubiquitin chain formation, TR-FRET; inhibition, % at 20 µM; 330,000 compounds, 0.47% hits; AID 485273; in the data active = inhibition above about 45%, passing the limit was not always enough
MEKK3 PB1 HTS: modulators (inhibitors or enhancers) of MEK5 binding to human MEKK3 PB1 domain. Q99759. bead-based flow cytometry, Alexa488-MEK5 binding to MEKK3; actives lie on both sides; 0 = blocked by unlabeled MEK5, 100 = vehicle. binding response (% of control), % at 10 µM. 290,000 compounds, 1.4% hits. AID 1529;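 active = binding response more than 3 SD above or below the average of its plate-row segment, actives on both sides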;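 also: Alexa488 bead fluorescence after subtracting the streptavidin-only scavenger bead signal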
Target sequence (Q99759 whole entry, looked up, the tested form may be a part): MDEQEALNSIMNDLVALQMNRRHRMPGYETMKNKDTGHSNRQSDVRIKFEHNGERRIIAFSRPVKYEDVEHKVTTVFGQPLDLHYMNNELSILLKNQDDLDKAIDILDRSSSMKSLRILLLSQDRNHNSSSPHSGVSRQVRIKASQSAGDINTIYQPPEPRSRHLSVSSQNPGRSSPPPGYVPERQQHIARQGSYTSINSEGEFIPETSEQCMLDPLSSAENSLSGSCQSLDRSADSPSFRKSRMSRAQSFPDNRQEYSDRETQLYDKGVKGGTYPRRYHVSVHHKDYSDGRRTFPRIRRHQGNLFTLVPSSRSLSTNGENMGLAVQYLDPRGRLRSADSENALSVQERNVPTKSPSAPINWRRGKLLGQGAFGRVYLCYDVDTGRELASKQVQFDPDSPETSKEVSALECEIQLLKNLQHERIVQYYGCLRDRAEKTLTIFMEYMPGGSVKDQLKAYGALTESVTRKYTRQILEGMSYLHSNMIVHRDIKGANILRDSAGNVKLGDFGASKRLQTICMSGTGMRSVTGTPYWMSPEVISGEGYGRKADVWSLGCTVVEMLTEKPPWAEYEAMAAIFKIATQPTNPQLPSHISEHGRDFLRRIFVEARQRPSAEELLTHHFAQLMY
MEKK2 WT-MEK5: raises or lowers MEK5 binding to wildtype human MEKK2 PB1 domain; binding response (% of control), % at 10 µM; 290,000 compounds, 1.1% hits; bead flow cytometry, Alexa488-MEK5 binding to MEKK2 WT; actives lie on both sides; Q9Y2U5; in the data active = binding response below about 67% or above about 130%
MEKK2 mut-MEK5: signal of MEK5 binding to mutant human MEKK2 PB1 domain; bead flow cytometry, Alexa488-MEK5 binding to MEKK2 mutant; 290,000 compounds, 0.35% hits; percent response, % at 10 µM; AID 1530; in the data active = percent response above about 24%, passing the limit was not always enough
PREPL confirm: human PREPL inhibition, confirmation. inhibition, % at 5.96 µM. recombinant PREPL, fluorescence polarization activity probe. 2,000 compounds, 67% hits. shares compounds with PREPL inhibitor;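 also: 0% = protein with DMSO and 100% = wells lacking protein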
Active calls of the source: *; nt = not tested or not shown. Rule as the data show it, unless noted: active = inhibition above about 43%; inactive = the rest.

SMILES	ATG4B inh	PREPL inhibitor	UBC13 polyUb	MEKK3 PB1 HTS	MEKK2 WT-MEK5	MEKK2 mut-MEK5	PREPL confirm
O=C(C[n+]1ccccc1)Nc1c(Cl)cc(Cl)cc1Cl	2.4	-11.5	-6.4	86.0	86.0	-14.0	nt
CCC(=O)N1CCN(c2ccc(NC(=O)COc3ccc(CC)cc3)cc2)CC1	-6.9	44.7*	-3.0	100.0	96.0	-3.0	47.6*
CCOc1cccc(-c2nnc3n2N=C(c2cc(OC)ccc2OC)CS3)c1	-25.4	-24.5	3.1	113.0	112.0	6.0	nt
COc1cc2c(c(OC)c1OC)C(c1ccc(C)cc1)CC(=O)O2 (stereo not given)	2.7	nt	nt	nt	nt	nt	nt
CC(/C=C/c1ccccc1)=N\NC(=O)Cn1nc(C)cc1C	-5.8	8.4	-2.6	75.0	98.0	-1.0	nt
COc1cc2c(cc1OC)C(Cc1ccc(O)c(Oc3ccc(C[C@H]4c5cc(OC)c(OC)cc5CCN4C)cc3)c1)N(C)CC2 (stereo not given in full)	nt	45.4*	25.7	nt	nt	nt	51.7*
OC(COCC1COc2ccccc2O1)CN1CCc2ccccc2C1 (stereo not given)	-3.9	10.8	-9.9	98.0	102.0	-2.0	nt
CNc1oc(-c2ccccc2)nc1S(=O)(=O)c1ccc(C)cc1	-0.3	1.6	-6.4	101.0	99.0	3.0	nt
CC(C)(C)c1ccc(OCCC(=O)Nc2ccc(N3CCOCC3)cc2N2CCOCC2)cc1	-16.1	49.3*	1.8	nt	nt	nt	41.9
COc1ccc(NS(=O)(=O)c2ccc(NN=Cc3ccc(C(=O)O)cc3)c([N+](=O)[O-])c2)cc1	nt	45.1*	-101.2	nt	nt	nt	40.0
O=C(CN1CCOCC1)Nc1ccccc1-c1ccccc1	-7.4	1.9	9.1	100.0	97.0	-9.0	nt
O=C(C1=C[C@@H](c2ccccc2)C[C@@H](OCc2ccc(CO)cc2)O1)N1CCN(Cc2ccc3c(c2)OCO3)CC1	13.6	50.7*	15.2	108.0	100.0	6.0	55.9*
Cc1ccc(NC(=S)Nc2ccc3nc(-c4ccccn4)c(-c4ccccn4)nc3c2)cc1C	-1.2	43.6*	nt	100.0	95.0	-2.0	37.3
O=C(O)c1ccccc1NS(=O)(=O)c1ccc(NN=Cc2ccc(F)cc2)c([N+](=O)[O-])c1	3.9	43.6*	-47.3	nt	nt	nt	36.7
O=C(Nc1ccc(N2CCOCC2)cc1)c1ccc([N+](=O)[O-])o1	-3.5	17.0	-20.2	99.0	99.0	-1.0	nt
CCOc1ccccc1NC(=O)CSc1nc2cc(O)ccc2c(=O)n1-c1ccc(OC)c(OC)c1	-11.2	2.3	-8.8	98.0	91.0	1.0	nt
CN1C(=O)NC(c2ccccc2[N+](=O)[O-])C2=C1CCCC2=O (stereo not given)	-1.2	77.0*	-39.4	103.0	98.0	0.0	14.2
CCOc1ccc(N=C2NC(=O)C(CC(=O)Nc3ccc(OC)cc3)S2)cc1 (stereo not given)	1.0	13.3	3.1	103.0	92.0	1.0	nt
CCn1c(=O)cc(SCC(=O)N2CCCCC2)c2ccccc21	-7.2	12.9	19.7	106.0	101.0	3.0	nt
Cc1ccc2nc(-c3sc4nc(C)cc(C)c4c3N)[nH]c2c1	-24.7	72.8*	1.1	98.0	94.0	4.0	37.3
Cc1ccc2c(c1)C1CN(C)CCC1N2Sc1ccccc1[N+](=O)[O-] (stereo not given)	28.2	45.1*	-4.5	99.0	109.0	6.0	38.1
Cc1ccc(OCC(=O)NC(=S)Nc2ccc(Br)c(C)n2)cc1	1.6	6.2	-7.9	102.0	102.0	6.0	nt
COC(=O)c1c(C(=O)OC)c(-c2cccc(F)c2)n2c1CS(=O)(=O)C2	-6.1	3.9	2.4	107.0	105.0	3.0	nt
COc1ccc2sc(-c3ccc(N(C)C)cc3)c(C#Cc3cncn3C)c2c1	-18.3	46.5*	34.7	nt	nt	nt	40.3
N#Cc1c(Nc2ccccc2)sc(C(=O)c2ccccc2)c1N	8.6	46.0*	0.2	84.0	92.0	-8.0	42.4
SMILES	ATG4B inh	PREPL inhibitor	UBC13 polyUb	MEKK3 PB1 HTS	MEKK2 WT-MEK5	MEKK2 mut-MEK5	PREPL confirm
O=C(COc1ccccc1)NNc1c2ccccc2nc2ccccc12	-19.8	45.5*	-71.1	102.0	100.0	4.0	39.4
CN(C)S(=O)(=O)N1CCc2ccccc21	-11.4	-2.3	-2.8	108.0	109.0	5.0	nt
O=C(Nc1ccc2c(c1)OCCO2)c1cccc2nc3ccccc3nc12	-20.1	48.8*	-7.7	96.0	91.0	0.0	60.1*
COc1ccc(OCC(=O)NNc2c3ccccc3nc3ccccc23)cc1	-16.4	43.7*	-88.5	98.0	91.0	-10.0	50.2*
CCO[C@H]1OC(C(=O)N2CCN(Cc3ccc4c(c3)OCO4)CC2)=C[C@@H](c2ccc3c(c2)OCO3)[C@@H]1CCCO	1.7	49.0*	8.4	103.0	103.0	2.0	42.9
CN(c1ccc(C(=O)N2CCN(Cc3ccccc3)CC2)cc1)S(=O)(=O)c1ccc(Cl)cc1	4.3	21.5	2.2	102.0	107.0	7.0	nt
Nc1nc(=S)c2ncn(C3OC(CO)CC3O)c2[nH]1 (stereo not given)	-4.5	nt	nt	nt	nt	nt	nt
Cc1ccc(N(CC(=O)NC2CCCCC2)C(=O)CNC(=O)c2ccco2)c(C)c1	-1.0	-4.0	2.3	102.0	102.0	0.0	nt
COc1ccc(-c2cnnc(N/N=C/c3ccc(O)c(O)c3)n2)cc1	4.1	73.3*	-16.4	97.0	102.0	0.0	37.3
COc1ccccc1NC(=O)C1CC(C)OC1=O (stereo not given)	6.0	-10.0	4.0	nt	nt	nt	nt
CC(C)(C)c1nc(SCC(=O)N2CCCC2)c2ccccc2n1	-1.3	7.8	3.2	101.0	105.0	2.0	nt
O=C(NNc1c2ccccc2nc2ccccc12)c1ccccc1O	-28.3	46.3*	-178.4	100.0	101.0	1.0	30.5
Oc1[nH]c2ccccc2c1N=Nc1ccccn1	-3.6	nt	nt	nt	nt	nt	nt
O=C(O)c1ccccc1NS(=O)(=O)c1ccc(NN=Cc2cccc(Cl)c2)c([N+](=O)[O-])c1	8.6	53.4*	-46.8	nt	nt	nt	44.7*
Nc1nc(SCC(=O)c2ccc(Br)s2)n[nH]1	-0.4	51.5*	-11.4	105.0	99.0	-1.0	29.1
Cc1ccc(OCC(=O)Nc2ccc(N3CCOCC3)cc2)cc1	-7.5	44.9*	2.9	91.0	91.0	-6.0	31.2
Cc1ccc(-c2nnc(Nc3ccc4c(c3)OCO4)c3ccccc23)cc1S(=O)(=O)NCCO	-6.0	32.7	-3.9	99.0	99.0	-1.0	nt
Cc1ccc(C(C(=O)NC2CCCC2)N(CCCO)C(=O)Cn2nnc(-c3ccc(C)o3)n2)cc1 (stereo not given)	-13.2	5.8	-1.8	100.0	100.0	2.0	nt
